# T cruzi growth = T. cruzi intracellular proliferation inhibitors, primary screen, cell-based, beta-gal Tulahuen parasites, NIH3T3 host, luminescence. T. cruzi beta-gal in NIH3T3, GalScreen luminescence, 90 h. inhibition, % at 8.34 µM. 77,000 compounds, 5.9% hits. AID 624255, 2012;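 active = mean inhibition above about 93%, with at least 55% of replicates each passing it, limit read from the data, passing the limit was not always enough; inconclusive = only one of those two conditions holds; inactive = neither condition holds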
# C diff growth = C. difficile growth inhibitors, primary screen, HTS; Clostridium difficile clinical isolate growth, OD600, 24 h; active compounds read low; growth activity, negative = inhibition, % at 16 µg/mL (by protocol); 86,000 compounds, 0.25% hits;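 active = mean growth activity at or below -80% and every replicate also at or below -80%; inconclusive = mean at or below -80% but some replicate above -80%; inactive = mean growth activity above -80%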;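 also: 0% = DMSO wells and -100% = levofloxacin 16 µg/mL wells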
# Pf Dd2 growth = P. falciparum Dd2 growth inhibitors, primary screen, SYBR Green fluorescence, single dose replicates; 94,000 compounds, 2.3% hits; activity change, % at 10 µM; 72 h; active compounds read low; in the data active = activity change below about -80%; inconclusive = no clear call, values can overlap the other calls
# Numbers without * were called inactive; ? = inconclusive; nt = no result given. Compounds with a hit are over-represented: about 6.8% of the library has one in this group of screens.
SMILES,T cruzi growth,C diff growth,Pf Dd2 growth
OC[C@H]1[C@H](c2ccc(C#Cc3ccccc3F)cc2)[C@H]2CN(CC3CCOCC3)CCCCN21,66,-2,-3
COc1ccc(CN(C)C[C@@H]2Oc3c(NC(=O)CCCCCC(=O)Nc4ccccc4N)cccc3C(=O)N([C@H](C)CO)C[C@H]2C)cc1,nt,-4,-90*
C[C@H](CO)N1C[C@H](C)[C@@H](CN(C)C(=O)Nc2ccc(F)cc2)OCc2ccccc2-c2c(n(C)c3ccccc23)C1=O,47,0,-92*
C[C@@H]1CN([C@@H](C)CO)C(=O)c2cccc(NC(=O)CCCCCC(=O)Nc3ccccc3N)c2O[C@@H]1CN(C)Cc1ccc(C(F)(F)F)cc1,94,nt,-92*
CC(C)NC(=O)N(C)C[C@H]1Oc2ccc(NC(=O)Nc3ccc4c(c3)OCO4)cc2C(=O)N([C@@H](C)CO)C[C@H]1C,22,nt,9
COc1ccc(NC(=O)N(C)C[C@H]2Oc3ccc(NC(=O)Cc4ccccc4)cc3C(=O)N([C@@H](C)CO)C[C@@H]2C)cc1,11,-2,-9
CO[C@H]1CN(C)C(=O)c2cc(NC(=O)c3ccc(-c4ccccc4)cc3)ccc2OC[C@H](C)NC[C@H]1C,nt,nt,-92*
Cc1ccc(-c2ccc([C@H]3[C@@H](CO)N4CCCCN(S(=O)(=O)c5ccccc5C)C[C@@H]34)cc2)cc1,92,2,-28
COc1cccc(CNC(=O)c2cc3c(c(-c4cccc(-c5cccc(C#N)c5)c4)n2)[C@@H](CCO)N([S@](=O)C(C)(C)C)C3)c1,92,nt,-51
C[C@H](CO)N1C[C@H](C)[C@@H](CN(C)Cc2ccc(C(F)(F)F)cc2)Oc2c(NC(=O)CCCCCC(=O)Nc3ccccc3N)cccc2C1=O,nt,-10,-89*
C[C@@H]1CCCCO[C@H](CN(C)CC2CCCCC2)[C@H](C)CN([C@H](C)CO)C(=O)c2cc(NS(=O)(=O)c3cccs3)ccc2O1,88,12,-60
N#C[C@H]1[C@H](c2ccc(C#CC3CCCC3)cc2)[C@@H](CO)N1C(=O)Nc1ccc(F)cc1,93,6,-38
CCCNC(=O)N1CC2(C1)[C@@H](c1ccccc1)[C@H](CO)N2CC1CC1,nt,5,12
COc1ccc2c3c(n(C)c2c1)[C@H](CO)N(C(C)=O)CC31CCN(Cc2cncnc2)CC1,nt,nt,44
O=C(N[C@H]1CC[C@@H](CCn2cc(-c3ccccc3)nn2)O[C@H]1CO)c1ccccc1F,15,-2,-21
O=C(C[C@H]1CC[C@H]2[C@@H](COC[C@@H](O)CN2S(=O)(=O)c2ccc(F)cc2)O1)NCc1ccncn1,6,nt,10
C[C@H](CO)N1C[C@H](C)[C@@H](CN(C)C(=O)Nc2cccc(Cl)c2Cl)OCc2ccccc2-c2ccccc2C1=O,nt,4,-84*
COCC(=O)Nc1ccc2c(c1)[C@H]1C[C@H](CC(=O)NCc3ccc(-c4ccccc4)cc3)O[C@@H](CO)[C@H]1O2,47,1,5
C[C@@H]1CCCCO[C@H](CN(C)Cc2ccc(Cl)c(Cl)c2)[C@@H](C)CN([C@@H](C)CO)C(=O)c2cc(NC(=O)C3CCCCC3)ccc2O1,90,13,-91*
Cc1noc(C)c1NC(=O)N(C)C[C@@H]1OCCCC[C@H](C)Oc2ccc(NC(=O)c3ccncc3)cc2C(=O)N([C@@H](C)CO)C[C@H]1C,24,1,33
C/C=C/c1cnc2c(c1)C(=O)N([C@@H](C)CO)C[C@H](C)[C@H](CN(C)Cc1ccncc1)O2,10,-4,25
C[C@H]1CN([C@@H](C)CO)S(=O)(=O)c2ccc(-c3cccc(F)c3)cc2O[C@@H]1CN(C)C(=O)C1CC1,nt,-4,6
Cc1ccc(S(=O)(=O)N(C)C[C@@H]2OCCCC[C@H](C)Oc3ccc(NC(=O)NC4CCCCC4)cc3C(=O)N([C@@H](C)CO)C[C@H]2C)cc1,29,4,-80
C[C@H](CO)N1C[C@H](C)[C@@H](CN(C)Cc2ccc3c(c2)OCO3)Oc2ccc(NC(=O)Nc3ccccc3)cc2CC1=O,60,11,-83*
CC(C)C#Cc1ccc2c(c1)O[C@@H](CN(C)CC1CCOCC1)[C@@H](C)CN([C@H](C)CO)S2(=O)=O,54,-2,-33
SMILES,T cruzi growth,C diff growth,Pf Dd2 growth
O=C(NCC[C@@H]1CC[C@H](NC(=O)C2CC2)[C@H](CO)O1)Nc1ccc(C(F)(F)F)cc1,-17,-95*,-4
CO[C@@H]1CN(C)C(=O)c2cc(NC(=O)C3CC3)ccc2OC[C@@H](C)N(C(=O)c2cnccn2)C[C@H]1C,-88,nt,42
C[C@H]1CN([C@@H](C)CO)C(=O)c2cc(/C=C/c3ccccc3)cnc2O[C@H]1CN(C)S(=O)(=O)c1ccccc1,94,3,-45
CC(=O)N1[C@@H]2c3ccc(C4=CCCCC4)c(=O)n3C[C@H]1[C@H](CO)[C@H]2C(=O)N[C@H](C)c1ccccc1,21,17,nt
Cc1ccc(-c2ccccc2[C@H]2[C@@H](C#N)N(C(=O)c3cccc(F)c3)[C@H]2CO)cc1,nt,-7,-91*
C[C@H](CO)N1C[C@H](C)[C@H](CN(C)CC2CC2)Oc2ccc(NS(=O)(=O)c3ccc(Cl)cc3)cc2C1=O,-2,-3,-5
COc1ccccc1C#Cc1ccc([C@@H]2[C@@H](C#N)N(C(=O)C3CCCC3)[C@H]2CO)cc1,nt,-10,-88*
Cc1ccc(-c2ccc([C@@H]3[C@H](CO)N4CCCCN(S(=O)(=O)c5ccccc5C)C[C@@H]34)cc2)cc1,-15,17,-82*
C[C@@H]1CCCCO[C@@H](CN(C)Cc2ccccc2)[C@@H](C)CN([C@H](C)CO)C(=O)c2cc(NC(=O)CCCCCC(=O)Nc3ccccc3N)ccc2O1,nt,-8,-84*
CCC(=O)N(C)C[C@@H]1Oc2ncc(-c3ccc(F)cc3)cc2C(=O)N([C@H](C)CO)C[C@@H]1C,13,-8,13
O=C(C[C@H]1C=C[C@@H](NC(=O)NC2CCCCC2)[C@@H](CO)O1)NCc1ccc(F)cc1,nt,0,0
CNC[C@@H]1OCCCC[C@H](C)Oc2ccc(N(C)C)cc2C(=O)N([C@@H](C)CO)C[C@H]1C,24,1,-7
COc1ccc2c3c(n(C)c2c1)[C@H](CO)N(C(=O)c1ccccc1)CC31CN(C)C1,nt,-10,-20
C[C@@H]1CCCCO[C@H](CN(C)Cc2ccc(C(=O)Nc3ccccc3N)cc2)[C@@H](C)CN([C@H](C)CO)C(=O)c2cc(NS(=O)(=O)c3ccc(Cl)cc3)ccc2O1,89,9,-82*
C[C@@H]1CN([C@@H](C)CO)C(=O)c2cccc(NC(=O)CCCCCC(=O)Nc3ccccc3N)c2O[C@@H]1CN(C)Cc1ccc2c(c1)OCO2,nt,-3,-89*
CC(C)NC(=O)Nc1ccc2c(c1)C(=O)N([C@@H](C)CO)C[C@H](C)[C@H](CN(C)Cc1ccc3c(c1)OCO3)OCCCC[C@H](C)O2,34,2,-43
COc1ccc(S(=O)(=O)N(C)C[C@@H]2Oc3ccc(NC(=O)CCCN(C)C)cc3C(=O)N([C@@H](C)CO)C[C@H]2C)cc1,nt,-5,-46

# Compound activity from PubChem BioAssay.
